In paper PMC7862700, “An all-to-all approach to the identification of sequence-specific readers for epigenetic DNA modifications on cytosine”:

Assays:
Test in all cases: DAPPL (digital affinity profiling via proximity ligation, sequencing); 10 mM Tris-HCl pH 7.5, 50 mM NaCl, 1 mM DTT, 4% glycerol, room temperature, 30 min; GST-TFs on glutathione beads, 16-mer random dsDNA library, 0.1% formaldehyde crosslink after washing; high values mean tight binding
Details in all cases: protein: recombinant; tags: N-terminal GST; dsDNA, one strand shown
FLI1 = target: T1, FLI1 (Homo sapiens, UniProt Q01543 1-452)
T1 sequence: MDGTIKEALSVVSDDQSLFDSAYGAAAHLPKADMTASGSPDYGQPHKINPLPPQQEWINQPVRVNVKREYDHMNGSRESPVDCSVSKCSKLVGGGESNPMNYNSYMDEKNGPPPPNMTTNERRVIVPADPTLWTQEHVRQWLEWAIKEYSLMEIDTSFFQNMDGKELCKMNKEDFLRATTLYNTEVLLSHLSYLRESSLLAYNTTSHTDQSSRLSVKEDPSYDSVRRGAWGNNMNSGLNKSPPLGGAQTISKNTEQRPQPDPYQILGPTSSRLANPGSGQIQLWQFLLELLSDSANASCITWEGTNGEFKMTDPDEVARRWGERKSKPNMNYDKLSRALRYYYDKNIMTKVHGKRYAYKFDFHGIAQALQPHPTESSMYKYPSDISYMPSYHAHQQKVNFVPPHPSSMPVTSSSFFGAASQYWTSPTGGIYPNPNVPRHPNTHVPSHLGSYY
Summary of the method: (§1)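 The binding signal reported is, for every hexamer, its read frequency for a factor over its read frequency for the tag-only sample. Reads came from pools of yeast-expressed, GST-fused human transcription factors on glutathione beads, barcoded with DNA and mixed with that sample, which were incubated with 200 nmole of a random double-stranded 16-mer DNA library in Tris/NaCl/DTT/glycerol buffer at room temperature for 30 min. After washing, the pools were crosslinked with 0.1% formaldehyde, proximity-ligated with BsaI/T4 ligase for 1 h at 37 °C, PCR-amplified and sequenced on an Illumina NextSeq500.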

ELK1 = target: T2, ELK1 (Homo sapiens, UniProt P19419 1-428)
T2 sequence: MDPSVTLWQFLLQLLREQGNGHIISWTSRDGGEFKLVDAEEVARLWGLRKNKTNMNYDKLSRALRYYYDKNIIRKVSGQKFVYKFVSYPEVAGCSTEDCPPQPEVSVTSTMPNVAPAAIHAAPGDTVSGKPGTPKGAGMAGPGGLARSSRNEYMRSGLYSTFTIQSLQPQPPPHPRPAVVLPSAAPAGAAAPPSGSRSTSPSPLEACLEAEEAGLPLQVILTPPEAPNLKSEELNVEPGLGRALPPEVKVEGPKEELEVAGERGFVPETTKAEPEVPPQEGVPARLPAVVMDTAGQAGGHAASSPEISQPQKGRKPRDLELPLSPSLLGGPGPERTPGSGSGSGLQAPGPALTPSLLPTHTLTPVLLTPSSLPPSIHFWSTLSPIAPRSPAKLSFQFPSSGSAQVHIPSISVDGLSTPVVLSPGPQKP
Summary of the method: as §1

GABPA = target: T3, GABPA (Homo sapiens, UniProt Q06546 1-454)
T3 sequence: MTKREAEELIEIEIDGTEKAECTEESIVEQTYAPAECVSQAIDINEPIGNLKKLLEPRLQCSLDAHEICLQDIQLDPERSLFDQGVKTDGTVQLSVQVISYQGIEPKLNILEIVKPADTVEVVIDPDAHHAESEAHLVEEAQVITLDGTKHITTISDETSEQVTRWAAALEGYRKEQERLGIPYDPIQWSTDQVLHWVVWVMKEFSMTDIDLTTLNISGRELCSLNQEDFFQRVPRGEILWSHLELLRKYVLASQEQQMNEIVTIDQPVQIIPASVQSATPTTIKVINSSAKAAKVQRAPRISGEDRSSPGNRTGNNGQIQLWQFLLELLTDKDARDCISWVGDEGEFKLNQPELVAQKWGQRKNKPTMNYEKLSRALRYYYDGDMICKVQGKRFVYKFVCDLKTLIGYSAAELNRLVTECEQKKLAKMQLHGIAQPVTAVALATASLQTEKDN
Summary of the method: as §1

ERG = target: T4, ERG (Homo sapiens, UniProt P11308 1-479)
T4 sequence: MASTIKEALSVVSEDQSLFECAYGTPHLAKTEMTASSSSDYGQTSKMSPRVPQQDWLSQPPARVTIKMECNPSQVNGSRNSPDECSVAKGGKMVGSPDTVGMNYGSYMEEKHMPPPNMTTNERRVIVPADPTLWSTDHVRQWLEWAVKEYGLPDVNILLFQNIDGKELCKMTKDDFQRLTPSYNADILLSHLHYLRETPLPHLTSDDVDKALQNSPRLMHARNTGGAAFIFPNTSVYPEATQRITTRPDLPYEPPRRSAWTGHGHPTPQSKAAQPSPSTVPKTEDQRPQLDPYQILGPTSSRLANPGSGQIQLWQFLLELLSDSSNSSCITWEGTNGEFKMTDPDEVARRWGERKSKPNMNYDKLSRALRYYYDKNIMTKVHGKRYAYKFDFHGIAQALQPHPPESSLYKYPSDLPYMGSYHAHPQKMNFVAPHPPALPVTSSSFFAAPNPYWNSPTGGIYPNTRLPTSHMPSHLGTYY
Summary of the method: as §1

ELF1 = ELF1 (Homo sapiens, UniProt P32519 1-619)
Summary of the method: as §1

EHF = target: T5, EHF (Homo sapiens, UniProt Q9NZC4 1-300)
T5 sequence: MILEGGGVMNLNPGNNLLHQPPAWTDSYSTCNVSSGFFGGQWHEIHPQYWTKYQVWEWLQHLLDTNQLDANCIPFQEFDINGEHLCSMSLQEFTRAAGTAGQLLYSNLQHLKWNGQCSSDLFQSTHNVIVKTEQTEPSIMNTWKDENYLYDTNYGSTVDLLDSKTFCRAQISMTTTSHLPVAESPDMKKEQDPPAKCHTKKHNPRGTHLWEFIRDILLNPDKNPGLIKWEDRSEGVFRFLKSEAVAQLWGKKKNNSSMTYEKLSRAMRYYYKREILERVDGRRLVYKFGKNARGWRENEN
Summary of the method: as §1

SPI1 = SPI1 (Homo sapiens, UniProt P17947 1-270)
Summary of the method: as §1

SPIB = SPIB (Homo sapiens, UniProt Q01892 1-262)
Summary of the method: as §1

ELK3 = target: T6, ELK3 (Homo sapiens, UniProt P41970 1-407)
T6 sequence: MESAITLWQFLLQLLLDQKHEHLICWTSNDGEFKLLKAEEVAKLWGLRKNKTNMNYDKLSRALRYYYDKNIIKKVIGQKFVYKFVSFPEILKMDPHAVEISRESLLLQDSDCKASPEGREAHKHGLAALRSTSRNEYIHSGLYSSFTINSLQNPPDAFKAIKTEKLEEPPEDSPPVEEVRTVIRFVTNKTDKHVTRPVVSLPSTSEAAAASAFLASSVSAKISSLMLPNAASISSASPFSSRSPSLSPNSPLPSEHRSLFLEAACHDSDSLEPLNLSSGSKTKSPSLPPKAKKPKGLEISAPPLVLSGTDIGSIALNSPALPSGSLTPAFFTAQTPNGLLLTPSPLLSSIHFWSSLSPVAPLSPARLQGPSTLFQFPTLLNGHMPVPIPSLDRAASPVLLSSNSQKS
Summary of the method: as §1

ELF1, sequence (P32519 whole entry): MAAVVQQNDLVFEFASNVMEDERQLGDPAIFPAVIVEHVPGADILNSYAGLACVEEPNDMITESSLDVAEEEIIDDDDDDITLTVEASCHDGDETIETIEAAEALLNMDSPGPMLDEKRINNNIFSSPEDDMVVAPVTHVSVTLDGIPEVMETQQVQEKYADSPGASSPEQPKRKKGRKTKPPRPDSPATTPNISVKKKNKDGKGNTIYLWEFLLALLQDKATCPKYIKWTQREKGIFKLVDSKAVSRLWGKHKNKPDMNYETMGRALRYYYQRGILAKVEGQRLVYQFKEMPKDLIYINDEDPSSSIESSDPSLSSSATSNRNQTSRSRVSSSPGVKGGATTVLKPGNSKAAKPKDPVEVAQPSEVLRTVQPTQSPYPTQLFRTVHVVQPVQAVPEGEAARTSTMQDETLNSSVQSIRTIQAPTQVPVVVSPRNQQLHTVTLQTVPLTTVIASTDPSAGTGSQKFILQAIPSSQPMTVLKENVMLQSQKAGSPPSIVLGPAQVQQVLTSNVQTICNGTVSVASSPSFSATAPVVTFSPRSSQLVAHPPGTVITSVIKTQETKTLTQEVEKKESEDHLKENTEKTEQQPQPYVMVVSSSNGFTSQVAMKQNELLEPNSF
SPIB, sequence (Q01892 whole entry): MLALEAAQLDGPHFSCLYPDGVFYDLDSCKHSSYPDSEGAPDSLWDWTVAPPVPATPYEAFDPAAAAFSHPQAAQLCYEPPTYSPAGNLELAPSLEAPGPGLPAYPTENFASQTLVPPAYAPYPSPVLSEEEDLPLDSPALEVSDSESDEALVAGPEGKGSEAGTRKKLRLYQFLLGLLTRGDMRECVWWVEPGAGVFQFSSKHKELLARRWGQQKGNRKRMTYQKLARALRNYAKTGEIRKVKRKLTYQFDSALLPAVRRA

Sequence: TTGATT
- binding signal (FLI1): 1.48 fold enrichment (6-mer frequency, TF over GST control)
- binding signal (ELK1): 1.32 fold enrichment (6-mer frequency, TF over GST control)
- binding signal (GABPA): 1.31 fold enrichment (6-mer frequency, TF over GST control)
- binding signal (ERG): 1.29 fold enrichment (6-mer frequency, TF over GST control)
- binding signal (ELF1): 1.29 fold enrichment (6-mer frequency, TF over GST control)
- binding signal (EHF): 1.26 fold enrichment (6-mer frequency, TF over GST control)
- binding signal (SPI1): 1.18 fold enrichment (6-mer frequency, TF over GST control)
- binding signal (SPIB): 1.26 fold enrichment (6-mer frequency, TF over GST control)
- binding signal (ELK3): 1.2 fold enrichment (6-mer frequency, TF over GST control)
